Screen size: about 4,100 compounds; about 1,600 (39%) were called active. Inconclusive results (about 25%) are left out. The list shows a part of the results. A number with no mark means an inactive call. Calls come from the whole dose curve; as a rule, active = well fitted inhibition curve with a large enough effect; inconclusive = small, poorly fitted or top-dose-only effect; inactive = no such curve, though single readings can be large or run the other way.
% is set by controls: 0 for no effect and ±100 for the full control effect; potency is the fitted concentration of half-maximal effect.

This experiment can be described thus: qHTS Validation assay for Inhibitors of Plasmodium falciparum Dd2 growth in vitro. Note: nearly all actives have a fitted effect of over 70% in size. The note with it: P. falciparum Dd2 in RBCs, SYBR Green growth, 72 h; series mostly up to 28.7 µM; activity change, negative = inhibition: at the top concentration. Summed up: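 P. falciparum Dd2-infected red blood cells (2.5% hematocrit, 0.3% parasitemia) grown 72 h at 37 °C under 5% O2 with compounds in a titration, 29 uM to 0.5 nM final. Growth read as SYBR Green-1 fluorescence after ~16 h lysis; artesunate 300 nM as positive control.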
Turning to `Cc1cccnc1NC(=O)COc1ccc2oc3c(c2c1)CCCC3`, the “activity change, negative = inhibition” value is 26%.

In the case of `CC(C)NC(=O)N1CCCC(Cn2c(C3CC3)nc3cccnc32)C1` (stereo not drawn), the “activity change, negative = inhibition” value was 6.13%.

As for `O=C(NCC12CCC=C1N(CC1CC1)C(=O)CC2)Nc1cccc(F)c1` (stereo not drawn), the “activity change, negative = inhibition” value was 3.63%.

Turning to `COc1ccc2c(C)c(C(=O)N3CC(Oc4c(C)cccc4C)C3)oc2c1`, the “activity change, negative = inhibition” value was 41.8%.

Regarding `CCOc1ccc(CC(=O)N[C@@H]2CN(c3ncccn3)C[C@H]2CN(C)C)cc1`, the “activity change, negative = inhibition” value is -5.61%.

In the case of `Cc1ccc2nc(-c3ccc(Cl)c(NC(=O)c4cccnc4)c3)oc2c1`, the “activity change, negative = inhibition” value is 2.58%.

With `O=C(CCc1ccccc1)N1CCc2c(nc(-c3ccc(F)cc3)[nH]c2=O)C1`, the “activity change, negative = inhibition” value was 3.77%.

`Cc1nc2c(c(-c3ccc(O)cc3)n1)CN(C(=O)c1cccc(Cl)c1)CC2`: the “activity change, negative = inhibition” value is 1.23%.

`CC(C)c1noc(-c2cccn3c(CNC(=O)c4ccc(F)cc4Cl)nnc23)n1`: the “activity change, negative = inhibition” value is -11.9%.

For `O=C(NCc1nc2ccccc2[nH]1)C1=C[C@@H](c2ccccc2)C[C@@H](OCc2ccc(CO)cc2)O1`, the “activity change, negative = inhibition” value is 23.3%.

`CCN(CC)c1ccc(NC(=O)COc2ccccc2C#N)cc1S(=O)(=O)Nc1ccccc1OC`: the Potency is 7.5 µM (active).

As for `COc1cccc(CN2CCCC(N3CCN(c4cccc(C(F)(F)F)c4)CC3)C2)c1O` (stereo not drawn), the Potency was 0.842 µM (active).

In the case of `Cc1cc(N2CCN(C)CC2)nc2ccc(NC(=O)c3ccc(Br)o3)cc12`, the Potency was 6.68 µM (active).

On to `CCOc1ccccc1CN1C[C@@H]2C(=O)N(CCN3CCc4ccccc4C3)C(=O)[C@@H]2C1`, for which the “activity change, negative = inhibition” value was -14.9%.

For the compound `COc1ccc(CNC(=O)N2CCCC(CN3CCCC3)CC2)cc1` (stereo not drawn), the “activity change, negative = inhibition” value is -25.2%.

`COc1cccc(C2C3=C(N=c4s/c(=C\c5ccccc5O)c(=O)n42)c2ccccc2CC3)c1OC` (stereo not drawn): the Potency was 2.99 µM (active).

As for `CCOc1cc(C(=O)N2CCC(CC3CC(c4ccc(Cl)cc4)=NO3)(C(=O)NCC3CCCCC3)CC2)cc(OCC)c1OCC` (stereo not drawn), the Potency was 0.842 µM (active).

For the compound `CCCCCCC(O)(c1ccc(OC)cc1)C(CN1CCOCC1)c1ccccc1` (stereo not drawn), the Potency is 4.22 µM (active).

For `O=C(C1CC1)N1CCC(c2nc(C3CCOCC3)no2)CC1`, the “activity change, negative = inhibition” value is 0%.

`CNC(=O)[C@@H](c1ccc(Cl)cc1)N1CCC[C@H]1C(=O)N1CC[C@@H](O)C1`: the “activity change, negative = inhibition” value was 0% [at 43.1 µM].

With `c1ccc(-c2nc(NCc3ccco3)c3ccccc3n2)nc1`, the Potency is 5.96 µM (active).

With `COc1cccc(C(=O)N2CCC(N3C[C@H](O)C[C@H]3C(=O)N3CCc4ccccc4C3)CC2)c1`, the Potency is 8.41 µM (active).

Turning to `O=C(Nc1ccc2c(N3CCCC3)ncnc2c1)c1cccc(Br)c1`, the Potency is 0.668 µM (active).

For the compound `Cc1noc(C)c1-c1cc2cc(CN(C)C)oc2c(NCCOc2ccccc2)n1`, the Potency is 15.3 µM (active).

On to `Cc1nc(-c2cccc(Cl)c2)n(CC(=O)Nc2ccc(C(F)(F)F)cc2)c(=O)c1CCO`, for which the Potency is 13.3 µM (active).

With `COc1ccc(CNC(=O)CCc2c(C)nn(-c3ccc(N4CCOCC4)nn3)c2C)cc1`, the “activity change, negative = inhibition” value is 24.5%.

On to `COc1cccc(N2CCN(c3nc(C(=O)NCc4cccc(C)c4)cs3)CC2)c1`, for which the “activity change, negative = inhibition” value was 16.3%.

On to `CN1C(=O)CCC2(C(=O)O)CCCC=C12` (stereo not drawn), for which the “activity change, negative = inhibition” value was 19.8%.

On to `COc1cc(C#Cc2c(-c3cncn3C)n(C)c3ccc(-c4ccc5[nH]ccc5c4)cc23)cc(OC)c1`, for which the Potency is 2.37 µM (active).

Turning to `Oc1ccccc1-c1cc(C2=CCOCC2)c2cncn2c1`, the Potency was 9.68 µM (active).

Turning to `COc1cccc(CN2CCCN(Cc3ccncc3)C(c3ccccc3)CC(=O)NCC2)c1` (stereo not drawn), the Potency was 7.5 µM (active).

As for `COc1ccc(/C=C/C(=O)NCCc2ccc(OC)c(OC)c2)cc1`, the “activity change, negative = inhibition” value is 10.2%.

Take `Cc1oc2ccc(O)c(CN3CCCC(C)C3)c2c1C(=O)Nc1ccccc1` (stereo not drawn): the Potency is 2.11 µM (active).

As to `COc1cncc(-c2cc(C(=O)NCc3cccnc3)c3c(c2)N(C)CCO3)c1`, the “activity change, negative = inhibition” value was 9.35% [at 43.1 µM].

With `Cc1cccc2cc(CN(Cc3ccco3)C(c3nnnn3CCc3ccccc3)C(C)C)c(=O)[nH]c12` (stereo not drawn), the Potency is 10.6 µM (active).

For the compound `O=C(O)Cc1sc(Nc2ccccc2Cl)nc1-c1ccccc1`, the “activity change, negative = inhibition” value was 12%.

Take `Fc1ccc(Oc2nc(-c3ccccn3)nc3ccccc23)cc1`: the Potency is 13.3 µM (active).

On to `COc1ccc2cc3cc(C(=O)NCCC(C)C)oc3nc2c1`, for which the “activity change, negative = inhibition” value is 61.6%.

Consider `Nc1nc(-c2ccccn2)nc(N)c1Cc1ccccc1F`, for which the Potency is 13.3 µM (active).

With `O=C(CCn1c(=O)c2cccn2c2cccnc21)NCc1ccc(F)cc1`, the “activity change, negative = inhibition” value was 3.25%.

In the case of `COc1ccc2c(c1)CCc1c-2n[nH]c1C(=O)N1CCc2c(nc3cc(-c4ccccc4)[nH]n3c2=O)C1`, the “activity change, negative = inhibition” value was 18.7%.

Consider `CN1C(=O)CC(C(=O)O)C12CCN(Cc1cccc(C(=O)O)n1)CC2` (stereo not drawn), for which the “activity change, negative = inhibition” value is 37.6%.

For the compound `CN(C)Cc1c(O)ccc2oc(Cc3ccccc3)cc12`, the Potency was 0.422 µM (active).

Take `CC1(C)C[C@H](NCc2ccc(CO)o2)[C@@]2(CCC(=O)NCCN3CCOCC3)CC[C@](C)(O)C[C@@H]12`: the “activity change, negative = inhibition” value was 4.43%.

Regarding `Cc1c(Cl)cccc1Nc1nn2c(=O)c3ccc(C(=O)N(C)Cc4ccccc4)cc3nc2s1`, the Potency was 16.8 µM (active).

For the compound `COc1cc(C(=O)Nc2ccccc2OCc2cc(=O)n3cc(C)sc3n2)cc(OC)c1OC`, the “activity change, negative = inhibition” value was 29.8%.

As for `COc1ccc2c(CNCc3ccccc3OC)c(C(=O)O)n(Cc3ccc(F)cc3Cl)c2c1`, the Potency was 15 µM (active).

For `COc1ccc(CNC(=O)C2=C(C)C(=O)OC23CCC(C)CC3)cc1` (stereo not drawn), the “activity change, negative = inhibition” value is 4.46%.

For the origin of these results see PubChem BioAssay AID1347416 (National Center for Advancing Translational Sciences (NCATS), 2020).
